Measured values: PubChem BioAssay (NCI)
The panel holds about 83,000 compounds, 20% with a hit somewhere; the sample as a whole holds those more often.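 Single-dose data. Exposure time 48 hours. Values below 10 considered active.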 Values without a mark were called inactive. Activity calls are given as the source filed them.

What was measured:
Test in all cases: NCI-60 one-dose screen, 48 h (100 = growth as untreated, 0 = no growth, -100 = all killed)
Conditions in all cases: 10 µM unless noted
NCI-H23 lung = tested on: NCI-H23 lung
NCI-H226 lung = tested on: NCI-H226 lung
NCI-H322M lung = tested on: NCI-H322M lung
HOP-62 NSCLC = tested on: HOP-62 NSCLC
NCI-H460 lung = tested on: NCI-H460 lung
HOP-92 NSCLC = tested on: HOP-92 NSCLC
A549/ATCC NSCLC = tested on: A549/ATCC NSCLC
786-0 renal = tested on: 786-0 renal
DU-145 prostate = tested on: DU-145 prostate
MALME-3M melanoma = tested on: MALME-3M melanoma
MDA-MB-231 breast = tested on: MDA-MB-231 breast
SF-268 CNS = tested on: SF-268 CNS
SF-295 CNS = tested on: SF-295 CNS
SF-539 CNS = tested on: SF-539 CNS
UACC-257 melanoma = tested on: UACC-257 melanoma
M14 melanoma = tested on: M14 melanoma
NCI-H522 lung = tested on: NCI-H522 lung
COLO 205 colon = tested on: COLO 205 colon
K-562 leukemia = tested on: K-562 leukemia
RXF 393 renal = tested on: RXF 393 renal

Compound	growth (NCI-H23 lung)	growth (NCI-H226 lung)	growth (NCI-H322M lung) [%]	growth (HOP-62 NSCLC)	growth (NCI-H460 lung)	growth (HOP-92 NSCLC)	growth (A549/ATCC NSCLC)	growth (786-0 renal)	growth (DU-145 prostate)	growth (MALME-3M melanoma)	growth (MDA-MB-231 breast)	growth (SF-268 CNS)	growth (SF-295 CNS)	growth (SF-539 CNS)	growth (UACC-257 melanoma)	growth (M14 melanoma)	growth (NCI-H522 lung)	growth (COLO 205 colon)	growth (K-562 leukemia)	growth (RXF 393 renal) [%]
CCCOc1nc(SCCC)nc2c1cnn2-c1ccccc1	93.8%	96.6%	137	126%	101%	98.2%	100%	105%	110%	119%	105%	87.7%	108%	98.4%	113%	109%	–	–	–	–
COc1ccc(/C=N/C2=C(C#N)C(c3ccccc3[N+](=O)[O-])c3ccc4ccccc4c3O2)cc1 (configuration not stated)	79%	70.4%	90.6	103%	–	97.1%	99.8%	101%	100%	89.8%	77.7%	87.4%	94.9%	97.3%	102%	90.4%	88.1%	104%	80.2%	109
COc1ccc(C(=O)/C=C/c2cn(Cc3ccc(Cl)cc3)c3ccccc23)cc1	87.5%	55.1%	79.5	58.9%	11.8%	77.3%	–	26.9%	87.4%	59.9%	64.5%	72.4%	60.2%	55.8%	81.8%	-60.1% (active)	–	62.9%	15.5%	–
COc1cc(C2CC(c3cccc(Nc4ccncc4)c3)=NN2c2ccccc2)cc(OC)c1OC (configuration not stated)	90%	96%	80.1	59.6%	4.66% (active)	28.1%	44.9%	69.1%	45.4%	-77.7% (active)	63.4%	64.7%	58.6%	76.9%	-13.8% (active)	58.9%	–	-52.5% (active)	0.38% (active)	–
C/C(=C(/c1ccccc1)c1ccc(OCC(O)CN2CCOCC2)cc1)c1ccccc1 (configuration not stated)	101%	96.6%	95.4	90.1%	92.6%	80.2%	87.2%	67.1%	98.1%	75.3%	104%	104%	108%	74.2%	93.4%	-45.1% (active)	–	69.4%	19.7%	–
CCc1c(Nc2ccc(C)cc2)nc(N)[nH]c1=O	103%	102%	103	98.7%	108%	93.7%	99.5%	100%	111%	98.6%	94.7%	102%	98.3%	101%	102%	100%	–	108%	94.7%	109
COc1ccccc1/C=C1\COc2ccc(-c3ccccc3)cc2C1=O	68%	88.4%	80	-55.3% (active)	12.2%	49.3%	37.8%	-49.2% (active)	7.94% (active)	73.7%	43.8%	22.1%	22.2%	30.5%	56.9%	17.4%	–	9.86% (active)	3.54% (active)	–
CCOC(=O)N1CCN(CCCCl)CC1	103%	102%	101	109%	105%	95%	94.8%	98.4%	115%	102%	100%	104%	98.8%	97.7%	96.6%	101%	–	113%	96.2%	118
O=S(=O)(O)c1cc(O)c2c(N=Nc3ccc(Nc4ccccc4)c4c(S(=O)(=O)O)cccc34)cc(S(=O)(=O)O)cc2c1	100%	101%	120	100%	105%	101%	101%	102%	107%	130%	102%	101%	105%	96.2%	95.6%	103%	–	97.9%	112%	109
COC(=O)CCCCCCCCC1(C)C=CC(C(C)O)=CC1 (configuration not stated)	96.2%	97%	109	101%	111%	93.2%	94%	108%	110%	105%	110%	105%	109%	112%	108%	110%	–	111%	84.5%	107
Fc1ccc(C2CC(c3cccc(Nc4ccncc4)c3)=NN2c2ccc(Cl)cc2)cc1 (configuration not stated)	88.6%	91.4%	78	64.9%	-53.9% (active)	52.2%	52.6%	104%	52%	33.1%	60.7%	77.9%	66.5%	84.1%	80.8%	101%	–	-59.8% (active)	1.22% (active)	–
CN1CCN(Cc2ccc(NC(=O)c3cncc(C#Cc4cnccc4C(F)(F)F)c3)cc2C(F)(F)F)CC1	67.9%	47.8%	107	80.5%	71.6%	55.6%	94%	89.7%	105%	15.3%	55.6%	92.1%	88.6%	28.8%	80.4%	–	–	–	8.53% (active)	–
O=C(OC(OC(=O)c1cc(Cl)cc(Cl)c1)c1cccc2ccccc12)c1ccccc1 (configuration not stated)	93.6%	98.7%	101	99.5%	–	101%	92.6%	101%	103%	91%	95.5%	94.8%	107%	103%	96.1%	101%	80.4%	112%	92.1%	110
NC(=O)CN1CCN(c2ccccc2Cl)CC1	99.7%	102%	94.3	104%	–	103%	111%	91.6%	108%	104%	102%	106%	97.9%	107%	107%	102%	92.3%	110%	97.2%	112
COc1cccc2c1C(=O)c1c(O)c3c(c(O)c1C2=O)C[C@@](O)(C(=O)CO)C[C@@H]3O[C@H]1C[C@H](N)[C@@H](O)[C@H](C)O1	-25% (active)	-41.8% (active)	13.6	-18% (active)	–	-26% (active)	-22.5% (active)	12.1%	-26.8% (active)	-50.7% (active)	1.94% (active)	-15.4% (active)	-16.1% (active)	-23.9% (active)	-49.3% (active)	-47.4% (active)	-55.2% (active)	-86.6% (active)	1.44% (active)	–
CSc1nnc2c(=O)n(C)c(=O)n(C)c2n1	108%	93.2%	88.9	116%	–	68.1%	104%	116%	100%	114%	105%	108%	130%	109%	123%	–	103%	97.8%	86.1%	–
C/C(=C(/c1ccccc1)c1ccc(OCC(O)CNCCN2CCOCC2)cc1)c1ccccc1 (configuration not stated)	83.2%	96.1%	72.7	54.9%	–	59.1%	70.8%	97.6%	67.8%	-71.2% (active)	29.4%	78.5%	71.2%	72.8%	-27.5% (active)	92.6%	44.6%	-64.5% (active)	2.44% (active)	–
